Several values for one entry are separate records, joined by “and”; a condition that tells them apart may be missing. Equal values may be shown once. Where a name gives a salt, the structure may show the parent alone. ± gives the standard deviation of the averaged measurements.
What was measured:
[1] = tested on: ES2; assay: cell viability relative to DMSO control (MTS) (fraction of DMSO control); higher = more viable cells / less growth inhibition; details: 10 µM; 48 h
Procedure, shortened: (§1)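 After 24 h of growth in 96-well plates at 5000 cells per well, TOV-21G and ES2 clear cell carcinoma cells were treated for 48 h with a 367-compound […] library at 10 µM final concentration. Cell viability was measured by MTS assay and expressed relative to vehicle control wells as a fraction.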

[2] = tested on: TOV-21G; assay: as above; details: 10 µM; 48 h
Procedure, shortened: as §1

Compound | cell viability [1] | cell viability [2]
O=C(O)c1ccccc1Nc1ccccc1 [N-phenylanthranilic acid] | 1.02 | 0.995
COc1cc2ncnc(Nc3cccc(Cl)c3)c2cc1OC | 1.04 ± 0.12 | 0.839 ± 0.24
Cc1cc([N+](=O)[O-])ccc1NS(=O)(=O)c1cc(Cl)ccc1Cl | 0.894 | 1.14
COc1cc2nccc(Oc3ccc(NC(=S)NC(=O)c4ccccc4C)cc3)c2cc1OC [PDGF receptor tyrosine kinase inhibitor V] | 0.874 | 0.525
Oc1ccc(-c2nc(-c3ccc(F)cc3)c(-c3ccncc3)[nH]2)cc1 | 0.468 | 0.806
CNC(=N)NCCC[C@H](N)C(=O)O | 0.909 | 0.974
COc1ccc(OC)c2c(=S)c3ccccc3[nH]c12 | 1.35 | 1.14
COC(=O)C1=C(C)NC(C)=C(C(=O)OC)C1c1ccccc1[N+](=O)[O-] [Nifedipine] | 0.911 | 0.741
C[C@@H]1C[C@H]2O[C@@H]2/C=C\C=C\C(=O)Cc2c(Cl)c(O)cc(O)c2C(=O)O1 [Radicicol] | 0.533 | 0.37
CCCCOc1cc(CC2CNC(=O)N2)ccc1OC (stereo unspecified) | 0.901 | 0.999
COC(=O)C[C@H](NC(=O)[C@H](C)NC(=O)[C@@H](NC(=O)OCc1ccccc1)C(C)C)C(=O)CF | 1.42 | 1.16
CC(C)(C)c1nc2c3cc[nH]c(=O)c3c3cc(F)ccc3c2[nH]1 [JAK Inhibitor I] | 0.561 | 0.662
CN(C)S(=O)(=O)c1ccc2c(c1)/C(=C/c1cc3c([nH]1)CCCC3)C(=O)N2 | 1.03 | 0.891
CC(C)[C@H](CO)Nc1nc(Nc2cccc(Cl)c2)c2ncn(C(C)C)c2n1 [Purvalanol A] | 0.815 | 0.652
NCC(=O)Nc1ccc(-n2nc(C(F)(F)F)cc2-c2ccc3c(ccc4ccccc43)c2)cc1 | 1.04 | 1.21
N#C/C(=C(/N)Sc1ccccc1N)c1cccc(C(O)c2ccncc2)c1 (stereo unspecified) [MEK inhibitor I] | 0.866 | 0.898
CCCCC[C@H](CC(=O)NO)C(=O)N[C@H](C(=O)N1CCC[C@H]1CO)C(C)C [Actinonin] | 1 | 0.848
COc1cc2ncnc(Nc3ccc(NC(=O)c4ccccc4)cc3)c2cc1OC [Aurora kinase inhibitor II] | 1.09 | 0.688
COc1cc2/c(=N/c3ccc(Br)cc3F)nc[nH]c2cc1OCC1CCN(C)CC1 [Vandetanib] | 0.577 | 0.436
Cc1ccc2nc(NCCN)c3ncc(C)n3c2c1 | 0.489 | 0.375
Cc1ccc(NC(=O)c2cccc(N(C)C)c2)cc1NC(=O)c1ccc(O)cc1 | 0.951 | 0.888
N#CC(=C(/N)Sc1ccccc1N)/C(C#N)=C(/N)Sc1ccccc1N | 0.685 and 0.748 | 0.824 and 1.02
Cc1nc2sccn2c(=O)c1CCN1CCC(=C(c2ccccc2)c2ccc(F)cc2)CC1 | 0.963 | 1.04
CC(C)C[C@@H](N)[C@H](O)C(=O)N[C@H](C(=O)N[C@H](C(=O)N[C@@H](CC(=O)O)C(=O)O)C(C)C)C(C)C [Amastatin] | 0.963 | 1.02
Cc1ccc(NC(=O)c2ccc(CN3CCN(C)CC3)cc2)cc1Nc1nccc(-c2cccnc2)n1 [imatinib mesylate] | 0.956 | 1.09

Compound | cell viability [1] | cell viability [2]
CO[C@H]1C[C@@H]2CC[C@@H](C)[C@@](O)(O2)C(=O)C(=O)N2CCCC[C@H]2C(=O)O[C@H]([C@H](C)C[C@@H]2CC[C@@H](OCCO)[C@H](OC)C2)CC(=O)[C@H](C)/C=C(\C)[C@@H](O)[C@@H](OC)C(=O)[C@H](C)C[C@H](C)/C=C/C=C/C=C/1C [everolimus] | 1.02 | 0.831
O=Nc1c(-c2c(O)[nH]c3ccccc23)[nH]c2ccccc12 [indirubin-3'-monoxime] | 0.696 | 0.491
O=C(O)c1cc(NCc2cc(O)ccc2O)ccc1O [Lavendustin C] | 1.36 | 1.17
CNCCCN1c2ccccc2CCc2ccccc21 [desipramine hydrochloride] | 0.954 | 0.745
O=C1Cc2c([nH]c3ccc(Br)cc23)-c2ccccc2N1 [Kenpaullone] | 0.701 ± 0.11 | 0.468 ± 0.048
C[S+]([O-])c1ccc(-c2nc(-c3ccc(F)cc3)c(-c3ccncc3)[nH]2)cc1 (stereo unspecified) | 0.916 | 0.908
CCOC(=O)C(C)(C)Oc1ccc(Cl)cc1 [Clofibrate] | 1.35 | 1.03
OCCn1cc(-c2cnc3nnn(Cc4ccc5ncccc5c4)c3n2)cn1 | 1.05 | 1.18
Cc1nc(Nc2ncc(C(=O)Nc3c(C)cccc3Cl)s2)cc(N2CCN(CCO)CC2)n1 [dasatinib] | 0.608 | 0.815
N#CC[C@H](C1CCCC1)n1cc(-c2ncnc3[nH]ccc23)cn1 [Ruxolitinib] | 0.979 | 0.776
O=c1cc(N2CCOCC2)oc2c(-c3ccccc3)cccc12 | 0.666 and 0.627 | 0.52 and 0.519
O=C(Nc1cccc(Nc2nccc(Nc3cccc(C(F)(F)F)c3)n2)c1)C1CC1 [Aurora kinase inhibitor III] | 0.94 | 0.573
C[n+]1ccc(-c2c3nc(c(-c4cc[n+](C)cc4)c4ccc([nH]4)c(-c4cc[n+](C)cc4)c4ccc([nH]4)c(-c4cc[n+](C)cc4)c4nc2C=C4)C=C3)cc1 | 0.933 | 0.79
Fc1ccc(Cl)cc1-c1nc(Nc2ccncc2)c2nccnc2n1 | 0.645 | 1.08
O=S(=O)(c1cccc2cnccc12)N1CCCNCC1 | 0.979 | 1.04
CC(ONC(=O)c1cc(C(F)(F)F)cc(C(F)(F)F)c1)C(=O)Nc1ccc(Cl)cc1 (stereo unspecified) | 1.24 | 1.21
CCC(=C/[C@H](C)C/C=C/C(C)=C/[C@@H](C)C(=O)[C@@H](C)[C@H](O)[C@@H](C)C/C(C)=C/C(=O)O)/C=C/[C@@H]1OC(=O)C=C[C@@H]1C [Leptomycin B*] | 0.406 | 0.39
Oc1nc(-c2ccc(C(F)(F)F)cc2)nc2c1CSCC2 | 0.961 | 1.1
Nc1cccc(-c2cc3c(Oc4cccc(O)c4)ncnc3[nH]2)c1 | 0.586 | 1.03
CCCS(=O)(=O)Nc1ccc(F)c(C(=O)c2c[nH]c3ncc(-c4ccc(Cl)cc4)cc23)c1F [Vemurafenib] | 0.651 | 0.881
Cc1ncc2ccccc2c1C#N [4-cyano-3-methylisoquinoline] | 1.01 | 1
CC(=N)NCc1cccc(CN)c1 | 1.15 | 0.992
CNC(=O)[C@H](Cc1c[nH]c2ccccc12)NC(=O)[C@@H](CC(=O)NO)CC(C)C | 1.02 | 0.959
CCN1/C(=C/C(C)=O)Sc2ccc(OC)cc21 | 0.857 | 1.01
CC1=C(/C=C/C(C)=C/C=C/C(C)=C/C(=O)O)C(C)(C)CCC1 [tretinoin] | 1.01 | 1.51

Compound | cell viability [1] | cell viability [2]
CC(C)[C@H](CO)Nc1nc(Nc2cccc(Cl)c2)c2ncn(C(C)C)c2n1 [purvalanol A] | 0.657 | 0.607
C=CC[C@@H]1/C=C(\C)C[C@H](C)C[C@H](OC)[C@H]2O[C@@](O)(C(=O)C(=O)N3CCCC[C@H]3C(=O)O[C@H](/C(C)=C/[C@@H]3CC[C@@H](O)[C@H](OC)C3)[C@H](C)[C@@H](O)CC1=O)[C@H](C)C[C@@H]2OC | 0.941 | 0.964
O=C(CCCCCCC(=O)Nc1ccccc1)NO [vorinostat] | 0.38 | 0.388
COc1nccc(-c2c(-c3ccc(F)cc3)ncn2C2CCC(O)CC2)n1 (stereo unspecified) | 1.14 | 1.06
CCCCCCCCCCC[C@@H](C[C@@H]1OC(=O)[C@H]1CCCCCC)OC(=O)[C@H](CC(C)C)NC=O [orlistat] | 1.08 | 1.14
COC(=O)[C@H](CC(C)C)NC(=O)c1ccc(NC[C@@H](N)CS)cc1-c1ccccc1 | 1.09 | 0.633
Nc1ncn([C@@H]2O[C@H](CO)[C@@H](O)[C@H]2O)c(=O)n1 [Azacytidine] | 0.664 | 0.779
CC(/C=C/C(=O)NO)=C\[C@@H](C)C(=O)c1ccc(N(C)C)cc1 [Trichostatin A] | 0.343 | 0.355
CC(C)CC(=O)N[C@H](C(=O)N[C@H](C(=O)N[C@@H](CC(C)C)[C@@H](O)CC(=O)N[C@@H](C)C(=O)N[C@@H](CC(C)C)[C@@H](O)CC(=O)O)C(C)C)C(C)C [Pepstatin A] | 0.807 | 1.18
NC(=O)Nc1sc(-c2ccccc2)cc1C(N)=O [IKK-2 inhibitor VI] | 0.555 | 0.476
C[C@@H](N)[C@H]1CC[C@H](C(=O)Nc2ccncc2)CC1 | 1.09 and 0.911 | 0.922 and 0.973
COc1cc2ncc(-c3ccccc3)nc2cc1OC | 0.862 ± 0.058 | 0.955 ± 0.13
O=C(c1cc(Cc2n[nH]c(=O)c3ccccc23)ccc1F)N1CCN(C(=O)C2CC2)CC1 [Olaparib] | 0.77 | 0.888
COc1cc2c(NC3CCN(C(C)C)CC3)nc(C3CCCCC3)nc2cc1OCCCN1CCCC1 | 0.337 | 0.486
COC(=O)c1ccc(NCc2cc(O)ccc2O)cc1 | 1.414 ± 0.0028 | 1.06 ± 0.026
NC(=O)c1cccc2cn(-c3ccc([C@@H]4CCCNC4)cc3)nc12 [MK-4827 (Niraparib)] | 0.61 | 0.783
CS(=O)(=O)Nc1ccc([N+](=O)[O-])cc1OC1CCCCC1 | 0.933 | 1.02
CC1=Nc2ccc(Cl)cc2S(=O)(=O)N1 [Diazoxide] | 0.816 | 0.996
N=C(N)NC(=O)c1nc(Cl)c(N)nc1N [Amiloride] | 1.16 | 1.24
Cc1cc(Nc2cc(N3CCN(C)CC3)nc(/C=C/c3ccccc3)n2)n[nH]1 | 0.534 | 0.289
COc1ccc(CCN(C)CCCC(C#N)(c2ccc(OC)c(OC)c2)C(C)C)cc1OC (stereo unspecified) [Verapamil] | 0.953 | 1.12
O=CN1CCN(c2ccc(/C=C3\C(=O)Nc4ccccc43)cc2)CC1 | 1.13 | 1.2
NS(=O)(=O)c1ccc(Nc2nc(OCC3CCCCC3)c3[nH]cnc3n2)cc1 | 0.699 | 0.784

Reference: the supplement of paper PMC12669797
